Experimental data taken from PubChem BioAssay (NCATS).
Values joined by “and” are separate entries in the source; they are usually repeats but may differ in a detail not shown here. Identical values can stand only once. Results filed as inconclusive are left out. Some structures have more than one record in an assay (separate samples or runs), and their calls can disagree. Active and inactive are the calls of the source. Unless noted, calls follow the shape of the dose curve; as a rule, active = well fitted curve in the direction sought with a large enough effect; inconclusive = small, poorly fitted or top-dose-only effect, or another doubt; inactive = no such curve, though single readings can be large; an effect the other way counts as inactive or inconclusive.

Tests used:
[1] = AP1 Signaling Pathway (AID 357; active = well fitted curve in either direction with a large enough effect, not every such curve was filed as active;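 also: ME-180 reporter cells stimulated with EGF at its EC50 level; % is scaled to controls: 0 for no effect and ±100 for the full control effect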); conditions: ME-180 AP-1-bla reporter, EGF-induced, beta-lactamase ratio, 5 h; at 38 µM (top of the series)
Outline: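 A ratiometric CCF4 readout (405 nm excitation; 460 and 530 nm emission) quantified AP-1-driven beta-lactamase in ME-180 cells after 5 h with compound and EC50 EGF; AC50 values were derived for activators and inhibitors.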

[2] = molecular target: Cytochrome P450 1A2 (Homo sapiens) (UniProt P05177); experiment: p450-cyp1a2 (AID 410; calls by dose curve; also: potency is read from the fitted curve at half-maximal effect;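 as to activity change, negative = inhibition: -100% = full effect of reference inhibitor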); conditions: recombinant CYP1A2, luciferin-ME demethylation, luminescence; series mostly up to 57 µM
Outline: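 Luminescent demethylation readout: Luciferin-ME (100uM, equal to Km) turned over by 20nM CYP1A2 for 60 min at room temperature after NADPH regeneration addition, following 10 min compound preincubation. Normalization used 57 uM furafylline as full inhibition.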

[3] = NFAT Signaling Pathway (AID 444; active = well fitted curve in either direction with a large enough effect, not every such curve was filed as active;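 also: carbachol stimulus at about its EC50 of 1 µM final; % is scaled to controls: 0 for no effect and ±100 for the full control effect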); conditions: Jurkat NFAT-bla M1, carbachol, beta-lactamase ratio, 5 h
Outline: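 Jurkat cells with NFAT-driven β-lactamase reporter and co-expressed M1 receptor, stimulated with carbachol (final 1 uM, ~EC50), compound titration, 5 h at 37 °C. CCF4 loaded 1 h at RT; 460/530 nm ratio gave %activity and AC50.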

[4] = Stat Signaling Pathway (AID 446; active = well fitted curve in either direction with a large enough effect, not every such curve was filed as active;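 also: ME-180 cervical cancer cells given 40 pM IL-6 alongside compound; SIE-controlled beta-lactamase reporter measured as 460/530 nm FRET emission ratio; % is scaled to controls: 0 for no effect and ±100 for the full control effect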); conditions: ME-180 (cervical carcinoma) SIE beta-lactamase reporter, IL-6 stimulated, 5 h
Outline: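 Compound effects on IL-6-induced STAT reporter activity were measured in ME-180 cells. After overnight culture, cells were co-treated with 40 pM IL-6 for 5 hrs before beta-lactamase substrate loading at room temperature.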

[5] = molecular target: Glucocorticoid receptor (Homo sapiens) (UniProt P04150); experiment: GR-GFP Redistribution (AID 450;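 active = compounds whose dose series gives a full or clear partial fitted curve of increased nuclear translocation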; also: potency is read from the fitted curve at half-maximal effect); conditions: U2OS GR-GFP nuclear translocation, laser cytometry, 2 h
[6] = molecular target: Glucocorticoid receptor (Homo sapiens) (UniProt P04150); experiment: GR-EFC Redistribution (AID 451; calls by dose curve; also: potency is read from the fitted curve at half-maximal effect); conditions: CHO-K1 GR-EFC translocation, beta-gal luminescence, 2 h
Outline: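 CHO-K1 cells expressing nuclear EA and GR-ED fragments of b-gal; compounds titrated up to 46 uM final, 2 h at 37 C. GR nuclear translocation read as complemented b-gal luminescence after 1 h RT detection.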

[7] = molecular target: Mitogen-activated protein kinase 10 (Mus musculus) (UniProt Q61831); experiment: JNK3 AlphaScreen Assay (AID 530; active = well fitted curve in either direction with a large enough effect, not every such curve was filed as active;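 also: kinase came from lysate of stimulated human HepG2 cells; signal reports phosphorylation of biotinylated GST-cJun 1-79 at Ser73 with 10 µM ATP; % is scaled to controls: 0 for no effect and ±100 for the full control effect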); conditions: JNK3 lysate, c-Jun phosphorylation; series mostly up to 57.1 µM
Outline: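 Activity was read by AlphaScreen after JNK3-containing HepG2 lysate (cytokine pre-activated) phosphorylated biotinylated GST-cJun with 10 uM ATP at room temperature. Phospho-Ser73 cJun antibody with Protein-A acceptor beads provided detection.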

[8] = molecular target: 3',5'-cyclic-AMP phosphodiesterase 4B (Homo sapiens) (UniProt Q07343); experiment: qHTS Assay for Inhibitors of PDE-IV (AID 607; active = well fitted activation curve with a large enough effect in the main read-out, with a control signal flat, not every such curve was filed as active; also: % of control where 0% means no effect); conditions: HEK293 ACTOne CNG channel cells, membrane potential fluorescence; series mostly up to 22.9 µM
Outline: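 ACTOne HEK293 cells carry a modified cAMP-gated CNG channel and express endogenous PDE4; plated 1000 cells/well, compounds up to 22.9 uM final. Membrane-potential dye fluorescence (ex 535/em 590) was read; parental cells received 10 uM forskolin + 100 uM RO 20-1724.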

[9] = molecular target: Guanine nucleotide-binding protein G(i) subunit alpha-1 (Homo sapiens) (UniProt P63096); experiment: qHTS Assay for Inhibitors of RGS12 GoLoco Motif Activity (Green Fluorophore) (AID 879); conditions: Galphai1/FITC-RGS12 GoLoco peptide, fluorescence polarization; series mostly up to 57.1 µM;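 also: 0% = labeled peptide with Gαi1 and full inhibition = labeled peptide alone without protein; negative values mean loss of peptide binding seen as reduced polarization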
Outline: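 A drop in FITC polarization marked displacement of the FITC-tagged RGS12 GoLoco peptide (10 nM) from Gαi1 (50 nM). Compounds were incubated 10 min at room temperature in Tris pH 7.5 buffer containing 150 mM NaCl, 0.1 mM GDP and 0.05% NP40; unlabeled peptide titration served as control.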

[10] = molecular target: Cytochrome P450 3A4 (Homo sapiens) (UniProt P08684); experiment: qHTS Assay for Activators of Cytochrome P450 3A4 (AID 885); conditions: recombinant CYP3A4, Luciferin-PPXE luminescence, 60 min; series mostly up to 57.1 µM; also: nearly all actives have a fitted effect of over 65% in size
Outline: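 CYP3A4 activity: Luciferin-PPXE O-dealkylation, 25uM substrate, 200mM KPO4, RT throughout. Read-out is luciferase luminescence; higher values reflect activation.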

[11] = molecular target: Cytochrome P450 2D6 (Homo sapiens) (UniProt P10635); experiment: qHTS Assay for Inhibitors and Substrates of Cytochrome P450 2D6 (AID 891); conditions: recombinant CYP2D6, luciferin-ME EGE luminescence; series mostly up to 57.1 µM; also: nearly all actives have a fitted effect of over 60% in size; also: potency is read from the fitted curve at half-maximal effect
Outline: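 Luminescent read-out of luciferin formed by 5 nM human CYP2D6 demethylating 30 uM Luciferin-ME EGE (Km level) over 60 min at room temperature after NADPH regeneration addition. Data normalized to full inhibition by 1.43 uM quinidine.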

[12] = molecular target: Alpha-galactosidase A (Homo sapiens) (UniProt P06280); experiment: Counterscreen for Glucocerebrosidase Inhibitors: qHTS Assay for Human alpha-Galactosidase at pH 4.5 (AID 992); conditions: purified enzyme, fluorogenic substrate; series mostly up to 76.9 µM; also: 0% is about no effect
Outline: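 Citrate buffer pH 4.5, Tween-20 0.005%. Enzyme 2 nM, substrate 80 uM, 20 min RT. Stop pH 10. Fluorescence Ex 365/Em 440. AC50 by Hill fit.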

[13] = molecular target: alpha-glucosidase (Oryza sativa, rice) (UniProt Q653V4); experiment: Counterscreen for Glucocerebrosidase Inhibitors: qHTS Assay for Rice alpha-Glucosidase at pH 5.0 (AID 997); conditions: rice alpha-glucosidase enzyme activity; series mostly up to 76.9 µM;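 also: 0% = full activity with enzyme and -100% = basal without enzyme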
Outline: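 Endpoint fluorogenic assay at pH 5.0: compounds (0.7 nM to 77 uM) titrated against 4 nM rice enzyme and 400 uM 4-MU-alpha-glucoside for 20 min at room temperature; NaOH/glycine stop, read ex 365/em 440 nm, Hill-fitted AC50.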

[14] = qHTS Assay for Lipid Storage Modulators (AID 1519; calls by dose curve); conditions: Drosophila S3 cells, BODIPY lipid droplet/cell ratio, laser cytometry, cells loaded with oleic acid
Outline: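 Cells seeded at 5,000 per well were treated with compounds over a concentration series and loaded with oleic acid (400 uM, as added). Lipid droplet fluorescence (488 nm excitation, 500-530 nm channel) was read by laser-scanning cytometry and normalized to 20 uM Triacsin C.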

[15] = molecular target: Ubiquitin carboxyl-terminal hydrolase 1 (Homo sapiens) (UniProt O94782); experiment: Inhibitors of USP1/UAF1: Pilot qHTS (AID 504865); conditions: purified USP1/UAF1, Ub-rhodamine cleavage fluorescence; series mostly up to 114 µM;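 also: rhodamine fluorescence freed from ubiquitin-rhodamine substrate followed over time; top concentration of the series differs between compounds; % is scaled to controls: 0 for no effect and ±100 for the full control effect; nearly all actives have a fitted effect of over 35% in size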
Outline: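 USP1/UAF1 complex at 1 nM preincubated 15 min at room temperature with compound, then Ub-Rho substrate added at 150 nM final. Fluorescence (480/540 nm) read kinetically in 50 mM HEPES pH 7.8, 0.5 mM EDTA, 1 mM TCEP, 0.1 mg/ml BSA, 0.01% Tween-20.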

[16] = molecular target: DNA dC->dU-editing enzyme APOBEC-3G (Homo sapiens) (UniProt Q9HC16); experiment: qHTS for inhibitors of Vif-A3G interactions: Validation (AID 588379); conditions: Vif-A3G protein interaction assay; series mostly up to 46.1 µM; also: 0% is about no effect
Outline: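 Yellow fluorescence (Ex 488, Em 500-530) of Vif-coexpressing HeLa A3G-eYFP cells, scanned by Acumen cytometer, reports blocked A3G degradation. Cells plated at 700/well overnight at 37 deg C before compound addition, then a further overnight compound incubation at 37 deg C.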

[17] = system: Zika virus NS2B-NS3 protease; experiment: Primary screen GU AMC qHTS for Zika virus inhibitors (AID 1347154); conditions: Zika NS2B-NS3 unlinked protease, AMC fluorogenic substrate; series mostly up to 54.1 µM;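 also: 0% = no-inhibitor control and -100% = no-enzyme control; nearly all actives have a fitted effect of over 70% in size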
Outline: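 Unlinked Zika NS2B hydrophilic domain–NS3 protease complex at 25 nM in 10 mM Tris-HCl pH 8.0, 0.01% Tween 20, with an AMC peptide substrate. Fluorescence change (340/450 nm) over 15 min at room temperature, normalized to controls, fitted to 4-parameter Hill.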

[18] = Primary qHTS for small molecule stabilizers of the endoplasmic reticulum resident proteome: Secreted ER Calcium Modulated Protein (SERCaMP) assay (AID 1508630); conditions: SH-SY5Y GLuc-SERCaMP (Gaussia luciferase released on ER calcium loss) secretion, thapsigargin, luminescence; series mostly up to 38.4 µM; also: % is scaled to controls: 0 for no effect and ±100 for the full control effect
Outline: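 The SH-SY5Y reporter protocol was run at 3 concentrations up to 38.3 uM (primary) or 11 concentrations (follow-up): 16 h compound, 100 nM thapsigargin for 4 h, then extracellular luciferase luminescence.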

[19] = molecular target: Pyruvate kinase (Leishmania mexicana) (UniProt Q27686); experiment: qHTS Validation Assay for Inhibitors of Leishmania Mexicana Pyruvate Kinase (AID 945);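 also: 0% = DMSO only neutral control wells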; conditions: purified L. mexicana pyruvate kinase, enzyme activity, E451W mutant enzyme; series mostly up to 57.5 µM
Outline: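 The enzyme is a highly purified E451W mutant of LmPYK used at 0.2 nM. It converts 0.5 mM PEP and 0.1 mM ADP over 1 h at room temperature; product ATP is quantified by luciferase luminescence relative to DMSO controls.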

[20] = measured here: cell count channel max response
[21] = measured here: lipid channel max response

Sequence of 3',5'-cyclic-AMP phosphodiesterase 4B (Homo sapiens) (Q07343 whole entry, looked up): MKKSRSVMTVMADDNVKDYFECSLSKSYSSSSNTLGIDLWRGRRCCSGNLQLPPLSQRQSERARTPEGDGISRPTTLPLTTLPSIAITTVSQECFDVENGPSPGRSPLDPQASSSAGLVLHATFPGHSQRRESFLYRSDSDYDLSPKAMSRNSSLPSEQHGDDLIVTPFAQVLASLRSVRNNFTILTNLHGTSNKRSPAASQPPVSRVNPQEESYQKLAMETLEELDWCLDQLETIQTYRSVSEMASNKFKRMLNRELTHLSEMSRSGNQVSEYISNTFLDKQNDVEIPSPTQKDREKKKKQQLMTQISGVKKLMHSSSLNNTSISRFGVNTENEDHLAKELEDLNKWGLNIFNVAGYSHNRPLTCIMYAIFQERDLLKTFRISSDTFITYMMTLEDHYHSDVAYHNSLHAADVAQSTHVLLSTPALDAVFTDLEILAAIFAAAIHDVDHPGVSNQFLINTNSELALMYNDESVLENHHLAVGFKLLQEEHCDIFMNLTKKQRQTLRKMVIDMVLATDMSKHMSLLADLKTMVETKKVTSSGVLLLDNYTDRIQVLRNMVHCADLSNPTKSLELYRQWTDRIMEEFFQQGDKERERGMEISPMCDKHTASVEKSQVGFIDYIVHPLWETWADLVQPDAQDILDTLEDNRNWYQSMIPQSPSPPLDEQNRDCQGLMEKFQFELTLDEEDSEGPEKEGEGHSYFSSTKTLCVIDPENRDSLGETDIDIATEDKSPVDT
Sequence of DNA dC->dU-editing enzyme APOBEC-3G (Homo sapiens) (Q9HC16 whole entry, looked up): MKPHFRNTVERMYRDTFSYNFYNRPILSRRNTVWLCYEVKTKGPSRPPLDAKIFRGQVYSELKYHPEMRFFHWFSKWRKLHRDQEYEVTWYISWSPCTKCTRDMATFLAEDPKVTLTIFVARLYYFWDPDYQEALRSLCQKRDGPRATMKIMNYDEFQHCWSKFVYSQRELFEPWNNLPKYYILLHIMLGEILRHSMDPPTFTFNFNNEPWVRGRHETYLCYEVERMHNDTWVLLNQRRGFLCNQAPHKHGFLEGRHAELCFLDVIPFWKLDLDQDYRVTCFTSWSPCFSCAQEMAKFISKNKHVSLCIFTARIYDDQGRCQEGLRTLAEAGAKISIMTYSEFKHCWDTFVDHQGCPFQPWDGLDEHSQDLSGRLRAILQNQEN
Sequence of Cytochrome P450 2D6 (Homo sapiens) (P10635 whole entry, looked up): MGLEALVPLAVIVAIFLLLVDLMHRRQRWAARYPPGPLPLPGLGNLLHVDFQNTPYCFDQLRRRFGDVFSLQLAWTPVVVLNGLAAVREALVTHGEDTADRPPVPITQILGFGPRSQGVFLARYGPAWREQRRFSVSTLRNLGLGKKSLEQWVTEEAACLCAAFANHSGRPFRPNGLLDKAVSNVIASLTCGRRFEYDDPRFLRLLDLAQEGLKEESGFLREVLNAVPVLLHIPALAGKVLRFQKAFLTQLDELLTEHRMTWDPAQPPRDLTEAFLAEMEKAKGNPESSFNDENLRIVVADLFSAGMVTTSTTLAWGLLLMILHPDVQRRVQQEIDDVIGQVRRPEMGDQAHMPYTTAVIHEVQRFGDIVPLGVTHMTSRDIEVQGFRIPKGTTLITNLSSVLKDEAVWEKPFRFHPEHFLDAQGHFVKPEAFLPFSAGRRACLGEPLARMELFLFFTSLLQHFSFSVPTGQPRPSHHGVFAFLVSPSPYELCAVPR
Sequence of Glucocorticoid receptor (Homo sapiens) (P04150 whole entry, looked up, the tested form may be a part): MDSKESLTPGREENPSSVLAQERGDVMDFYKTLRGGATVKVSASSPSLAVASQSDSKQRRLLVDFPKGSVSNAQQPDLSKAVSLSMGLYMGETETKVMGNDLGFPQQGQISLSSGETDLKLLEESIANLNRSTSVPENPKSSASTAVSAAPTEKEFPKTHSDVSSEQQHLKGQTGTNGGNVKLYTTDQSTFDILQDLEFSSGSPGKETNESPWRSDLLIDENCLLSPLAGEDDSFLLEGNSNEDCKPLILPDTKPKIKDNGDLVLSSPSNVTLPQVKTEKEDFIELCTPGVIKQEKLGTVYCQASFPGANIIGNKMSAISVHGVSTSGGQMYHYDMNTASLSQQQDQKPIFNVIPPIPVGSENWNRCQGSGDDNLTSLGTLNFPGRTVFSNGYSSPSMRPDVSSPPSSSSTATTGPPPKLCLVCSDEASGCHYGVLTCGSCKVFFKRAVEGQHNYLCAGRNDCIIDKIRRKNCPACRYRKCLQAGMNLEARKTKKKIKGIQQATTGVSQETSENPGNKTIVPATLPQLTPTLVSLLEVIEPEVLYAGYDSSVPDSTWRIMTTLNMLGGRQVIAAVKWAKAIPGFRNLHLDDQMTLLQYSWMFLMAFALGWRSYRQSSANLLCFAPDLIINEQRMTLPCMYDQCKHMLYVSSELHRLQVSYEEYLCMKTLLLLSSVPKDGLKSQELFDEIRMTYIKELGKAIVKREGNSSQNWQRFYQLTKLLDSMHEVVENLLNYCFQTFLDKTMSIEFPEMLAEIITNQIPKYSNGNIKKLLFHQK
Sequence of Ubiquitin carboxyl-terminal hydrolase 1 (Homo sapiens) (O94782 whole entry, looked up): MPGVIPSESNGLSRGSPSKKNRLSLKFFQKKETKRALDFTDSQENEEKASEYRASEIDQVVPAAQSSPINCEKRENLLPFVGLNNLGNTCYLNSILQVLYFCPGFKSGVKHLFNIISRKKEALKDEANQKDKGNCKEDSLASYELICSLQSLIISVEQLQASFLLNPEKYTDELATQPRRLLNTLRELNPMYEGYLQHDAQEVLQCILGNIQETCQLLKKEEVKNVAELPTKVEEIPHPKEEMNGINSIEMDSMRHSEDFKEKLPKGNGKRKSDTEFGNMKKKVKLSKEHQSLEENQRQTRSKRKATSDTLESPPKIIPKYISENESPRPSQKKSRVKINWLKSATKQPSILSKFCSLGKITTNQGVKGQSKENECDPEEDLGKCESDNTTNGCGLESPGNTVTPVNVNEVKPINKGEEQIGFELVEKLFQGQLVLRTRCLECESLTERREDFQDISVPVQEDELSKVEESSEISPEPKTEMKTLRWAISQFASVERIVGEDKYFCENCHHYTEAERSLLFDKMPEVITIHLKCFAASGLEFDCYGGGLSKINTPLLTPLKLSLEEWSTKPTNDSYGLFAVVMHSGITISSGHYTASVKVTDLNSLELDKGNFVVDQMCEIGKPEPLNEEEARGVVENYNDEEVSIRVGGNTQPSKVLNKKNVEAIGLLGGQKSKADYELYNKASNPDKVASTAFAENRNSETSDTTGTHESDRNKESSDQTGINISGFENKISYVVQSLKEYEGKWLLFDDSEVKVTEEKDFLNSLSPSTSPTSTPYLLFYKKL
Sequence of Cytochrome P450 3A4 (Homo sapiens) (P08684 whole entry, looked up): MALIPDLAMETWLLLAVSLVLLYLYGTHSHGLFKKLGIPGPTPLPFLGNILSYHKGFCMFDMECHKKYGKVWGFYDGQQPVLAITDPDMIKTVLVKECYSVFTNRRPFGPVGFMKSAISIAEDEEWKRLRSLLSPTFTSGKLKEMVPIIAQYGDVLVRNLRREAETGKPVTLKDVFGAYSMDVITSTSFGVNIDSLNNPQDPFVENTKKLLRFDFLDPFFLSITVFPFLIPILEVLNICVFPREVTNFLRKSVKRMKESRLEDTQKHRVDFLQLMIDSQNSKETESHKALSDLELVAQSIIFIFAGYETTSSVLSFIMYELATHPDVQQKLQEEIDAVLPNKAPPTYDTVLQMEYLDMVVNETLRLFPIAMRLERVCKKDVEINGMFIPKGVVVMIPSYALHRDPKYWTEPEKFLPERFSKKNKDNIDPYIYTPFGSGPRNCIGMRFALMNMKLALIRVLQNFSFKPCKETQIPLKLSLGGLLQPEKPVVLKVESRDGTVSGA
Sequence of Cytochrome P450 1A2 (Homo sapiens) (P05177 whole entry, looked up): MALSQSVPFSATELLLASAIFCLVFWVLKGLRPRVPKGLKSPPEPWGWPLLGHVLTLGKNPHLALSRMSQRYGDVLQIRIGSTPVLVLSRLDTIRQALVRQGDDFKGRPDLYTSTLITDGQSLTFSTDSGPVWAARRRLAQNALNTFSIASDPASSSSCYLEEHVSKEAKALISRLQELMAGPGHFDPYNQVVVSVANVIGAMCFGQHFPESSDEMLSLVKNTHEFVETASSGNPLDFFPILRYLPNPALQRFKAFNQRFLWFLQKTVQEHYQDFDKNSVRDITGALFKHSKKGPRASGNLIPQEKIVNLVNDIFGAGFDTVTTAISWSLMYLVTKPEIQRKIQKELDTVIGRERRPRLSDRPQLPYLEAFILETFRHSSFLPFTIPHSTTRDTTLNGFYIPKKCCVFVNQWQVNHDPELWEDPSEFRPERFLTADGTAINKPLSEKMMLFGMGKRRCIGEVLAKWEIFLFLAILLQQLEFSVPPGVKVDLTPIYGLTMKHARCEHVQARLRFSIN
Sequence of Guanine nucleotide-binding protein G(i) subunit alpha-1 (Homo sapiens) (P63096 whole entry, looked up): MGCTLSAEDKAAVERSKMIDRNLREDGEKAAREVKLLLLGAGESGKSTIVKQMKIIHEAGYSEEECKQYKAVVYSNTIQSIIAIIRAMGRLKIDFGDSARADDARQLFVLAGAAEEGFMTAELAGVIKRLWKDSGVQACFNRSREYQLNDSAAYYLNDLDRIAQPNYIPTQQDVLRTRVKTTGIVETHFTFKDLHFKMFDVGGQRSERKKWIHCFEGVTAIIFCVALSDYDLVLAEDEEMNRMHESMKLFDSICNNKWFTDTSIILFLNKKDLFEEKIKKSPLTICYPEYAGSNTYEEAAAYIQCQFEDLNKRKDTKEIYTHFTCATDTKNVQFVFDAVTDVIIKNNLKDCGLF
Sequence of Alpha-galactosidase A (Homo sapiens) (P06280 whole entry, looked up): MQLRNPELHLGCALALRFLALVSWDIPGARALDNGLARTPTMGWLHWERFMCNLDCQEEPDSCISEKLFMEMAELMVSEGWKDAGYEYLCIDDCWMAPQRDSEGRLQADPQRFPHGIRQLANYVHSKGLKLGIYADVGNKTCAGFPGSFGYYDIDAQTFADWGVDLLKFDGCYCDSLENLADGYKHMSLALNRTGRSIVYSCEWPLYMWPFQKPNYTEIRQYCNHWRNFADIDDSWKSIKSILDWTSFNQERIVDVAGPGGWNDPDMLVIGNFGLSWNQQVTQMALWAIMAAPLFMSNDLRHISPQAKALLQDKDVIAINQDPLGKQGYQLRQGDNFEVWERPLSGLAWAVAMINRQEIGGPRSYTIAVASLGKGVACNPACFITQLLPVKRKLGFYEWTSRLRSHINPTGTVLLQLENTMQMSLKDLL

C[C@H](N=C(NC#N)Nc1ccncc1)C(C)(C)C
-1.85%: max response [14, 21]
1.19%: max response [14, 20]
inactive: activity change, negative = inhibition [1] -27.9% | activity change, negative = inhibition ([3]; at 17.2 µM (top of the series)) 5.32% | activity change, negative = inhibition ([3]; at 38 µM (top of the series)) 6.54% | activity, negative = inhibition ([4]; at 17.2 µM (top of the series)) -8.19% | activity, negative = inhibition ([4]; at 38 µM (top of the series)) -12.4% | Potency [5] > 46 µM and > 20.6 µM | Potency [6] > 46 µM and > 20.6 µM | Potency [7] | Potency [8] | outcome [9] | Potency [10] | Potency [11] | outcome [12] | outcome [13] | activity change, negative = inhibition ([14]; at 25.7 µM (top of the series)) -0.699% | Potency [15] | Potency [16] | Potency [17] | Potency [18]
15.8 µM (active) and inactive: Potency [2]

CN1CCN(CCc2ccc(Cl)c(Cl)c2)CC1
-14.6%: max response [14, 20]
active: Potency [2] 25.1 µM
-12.9%: max response [14, 21]
inactive: Potency [5] > 46 µM | Potency [6] > 46 µM | Potency [7] | Potency [8] | activity change, negative = inhibition ([14]; at 57.5 µM (top of the series)) -0.655% | Potency [15] | Potency [16] | Potency [17] | Potency [18]

CNCC[C@H](Oc1ccccc1OC)c1ccccc1
-10.8%: max response [14, 20]
-15.9%: max response [14, 21]
inactive: activity change, negative = inhibition [1] 26.3% | activity, negative = inhibition ([4]; at 17.2 µM (top of the series)) -0.439% | activity, negative = inhibition ([4]; at 38 µM (top of the series)) 4.82% | Potency [8] | outcome [9] | Potency [10] | Potency [19] | outcome [12] | outcome [13] | activity change, negative = inhibition ([14]; at 25.7 µM (top of the series)) -2.76% | Potency [15] | Potency [16] | Potency [17] | Potency [18]
active: Potency [2] 12.6 µM and 10 µM and 15.8 µM | Potency [11] 5.01 µM and 1.26 µM
